Results published in PubChem BioAssay (NCATS).
Results filed as inconclusive are left out. The source made the active and inactive calls. Unless noted, calls come from the whole dose curve; as a rule, active = well fitted cell-killing curve with a large enough effect; inconclusive = small, poorly fitted or top-dose-only effect; inactive = flat fitted curve, though single readings scatter.

Assays:
[1] = Cell Viability - LYMP2-025 (AID 976);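 note: series mostly up to about 92 µM; plate controls were DMSO only for no effect and tetraoctylammonium bromide control for full effect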
In short: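 CellTiter-Glo luminescence (cellular ATP) after 24 h compound exposure at 37 C; LYMP2-025 human lymphoblastoid cells, 2500/well, complete medium. Tetraoctylammonium bromide positive control. AC50 by Hill equation fit of qHTS concentration-response.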

[2] = Cell Viability - LYMP2-002 (AID 977);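 note: series mostly up to about 92 µM; plate controls were DMSO only for no effect and 92 µM tetraoctylammonium bromide for full effect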
In short: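 In this qHTS viability screen, 2500 human lymphoblastoid cells per well receive compound for 24 hr at 37 C, and luciferase-based ATP luminescence gives the viability signal. Tetraoctylammonium bromide serves as positive control.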

[3] = Cell Viability - LYMP2-006 (AID 978);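 note: series mostly up to about 92 µM; cells exposed to compound for 24 hours; % is set by controls: 0 for no effect and ±100 for the full control effect; nearly all actives have a fitted effect of over 60% in size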
In short: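 Human lymphoblastoid cells (LYMP2-006), 2500/well in complete medium, were treated with compound for 24 hr at 37 C. Cellular ATP was read by CellTiter-Glo luminescence after 30 min, and AC50 values came from Hill-equation fits of concentration-response data.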

[4] = Cell Viability - LYMP2-007 (AID 979);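 note: cells exposed to compound for 24 h before reading; 0% = DMSO only and the negative end = 92 µM tetraoctylammonium bromide; nearly all actives have a fitted effect of over 60% in size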
In short: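 qHTS cytotoxicity: 2500 cells/well, 5 hr 37 C settle, compound 24 hr 37 C, CellTiter-Glo 30 min RT, luminescence. Decrease in ATP = toxicity. AC50 by standard Hill equation; tetraoctylammonium bromide positive control.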

[5] = Cell Viability - LYMP2-008 (AID 980); note: % is set by controls: 0 for no effect and ±100 for the full control effect; nearly all actives have a fitted effect of over 60% in size
In short: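 Luminescent ATP read-out (CellTiter-Glo, 30 min RT) after 24 hr compound exposure at 37 C of human lymphoblastoid cells in complete medium. Decrease in ATP taken as cytotoxicity; AC50 derived by standard Hill fit of qHTS concentration-response data.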

[6] = Cell Viability - LYMP2-010 (AID 981);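 note: cells exposed to compound for 24 hours at 37 °C; % is set by controls: 0 for no effect and ±100 for the full control effect; nearly all actives have a fitted effect of over 55% in size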
In short: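 qHTS cytotoxicity, 1536-well: 2500 cells/well, 5 hr settle, 24 hr compound at 37 C, CellTiter-Glo 30 min RT, luminescence read. Decrease in ATP = toxicity; AC50 via standard Hill equation. Positive control tetraoctylammonium bromide.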

[7] = Cell Viability - LYMP2-012 (AID 982);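 note: cellular ATP by luciferase luminescence where a drop means cytotoxicity; cells exposed to compound for one day before reading; 0% = DMSO only and full loss = 92 µM tetraoctylammonium bromide; nearly all actives have a fitted effect of over 55% in size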
[8] = Cell Viability - LYMP2-014 (AID 983);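 note: series mostly up to about 92 µM; plate controls were DMSO only for no effect and 92 µM tetraoctylammonium bromide for full effect; nearly all actives have a fitted effect of over 50% in size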
In short: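 2500 cells/well, 5 hr 37 C; cpd 24 hr 37 C, complete medium; CellTiter-Glo 30 min RT, luminescence; ATP loss = toxicity; AC50 via Hill eqn; tetraoctylammonium bromide positive control.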

[9] = Cell Viability - LYMP2-016 (AID 984);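 note: cells exposed to compound for 24 hours at 37 °C; % is set by controls: 0 for no effect and ±100 for the full control effect; nearly all actives have a fitted effect of over 55% in size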
In short: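 Human lymphoblastoid LYMP2-016 cells, 2500 per well, treated with compounds for 24 h at 37 C. Viability read as intracellular ATP by CellTiter-Glo luminescence after 30 min at room temperature; AC50 from Hill fits of concentration-response.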

[10] = Cell Viability - LYMP2-018 (AID 985);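 note: plate controls were DMSO only for no effect and tetraoctylammonium bromide at 92 µM for full effect; nearly all actives have a fitted effect of over 50% in size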
In short: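 2500 cells/well; 5 hr 37 C; cmpd 24 hr 37 C, complete medium; CellTiter-Glo 30 min RT; luminescence. Tetraoctylammonium bromide positive control. AC50 via Hill fit.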

[11] = Cell Viability - LYMP2-020 (AID 986);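 note: series mostly up to about 92 µM; plate controls were DMSO only for no effect and tetraoctylammonium bromide at 92 µM for full effect; nearly all actives have a fitted effect of over 55% in size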
In short: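 qHTS, 2500 cells/well; 5 hr then 24 hr compound exposure, 37 C; CellTiter-Glo luminescence after 30 min RT; ATP decrease taken as cytotoxicity; AC50 via Hill equation; tetraoctylammonium bromide positive control.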

[12] = Cell Viability - LYMP2-022 (AID 987)
In short: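 Luminescent ATP read-out (CellTiter-Glo, 30 min, RT) after 24 hr, 37 C compound exposure of 2500 human lymphoblastoid cells/well in complete medium. Cytotoxicity taken as concentration-dependent ATP loss; AC50 from standard Hill equation.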

[13] = Cell Viability - LYMP2-024 (AID 988);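 note: plate controls were DMSO only for no effect and 92 µM tetraoctylammonium bromide for full effect; nearly all actives have a fitted effect of over 60% in size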
In short: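 ATP-based luminescence (CellTiter-Glo, 30 min RT) after 24 h compound exposure at 37 C of 2500 lymphoblastoid cells/well; decrease in ATP taken as cytotoxicity. qHTS concentration-response fitted to standard Hill equation for AC50.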

[14] = Cell Viability - LYMP2-026 (AID 989); note: % is set by controls: 0 for no effect and ±100 for the full control effect; nearly all actives have a fitted effect of over 50% in size
In short: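 qHTS cytotoxicity: 2500 cells/well, 5 hr 37 C, compound 24 hr 37 C, CellTiter-Glo 30 min RT, luminescence. Tetraoctylammonium bromide positive control. AC50 via standard Hill fit.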

[15] = Cell Viability - LYMP1-002 - Assay at 24 hr (AID 993); note: % is set by controls: 0 for no effect and ±100 for the full control effect
In short: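 CellTiter-Glo luminescence (intracellular ATP) after 24 h compound exposure, 37 C, in LYMP1-002 human lymphoblastoid cells; decreased ATP taken as cytotoxicity. AC50 from standard Hill fit of concentration-response curves.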

[16] = Cell Viability - LYMP1-002 - Assay at 40 hr (AID 994)
In short: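 qHTS cytotoxicity; 2500 cells/well, 5 hr 37 C settle, compound 40 hr 37 C. CellTiter-Glo, 30 min RT, luminescence (ATP). Concentration-response, Hill fit → AC50. Pos. ctrl tetraoctylammonium bromide.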

[17] = qHTS Assay for Identification of Small Molecule Inducers of Hypoxia Response (AID 2120; active = well fitted curve in the direction sought with a large enough effect in the signal ratio, with a control signal flat, not every such curve was filed as active; the % refers to the signal ratio; note: 0% is about no effect)
In short: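 Read-out: CCF4 FRET emission ratio 460nm/530nm (excitation 405nm), converted to %Activity, with AC50 fitted across a compound titration. ME-180 cells carried an HRE-driven beta-lactamase reporter; compound exposure 17 h, 37 degrees C.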

[18] = target: Estrogen receptor (Homo sapiens) (UniProt P03372); assay: qHTS assay for small molecule antagonists of estrogen receptor alpha signaling (AID 588513; active = well fitted curve in the direction sought with a large enough effect in the signal ratio, with a control signal flat, not every such curve was filed as active; the % refers to the signal ratio; note: % is set by controls: 0 for no effect and ±100 for the full control effect)
Sequence of Estrogen receptor (Homo sapiens) (P03372 whole entry, looked up): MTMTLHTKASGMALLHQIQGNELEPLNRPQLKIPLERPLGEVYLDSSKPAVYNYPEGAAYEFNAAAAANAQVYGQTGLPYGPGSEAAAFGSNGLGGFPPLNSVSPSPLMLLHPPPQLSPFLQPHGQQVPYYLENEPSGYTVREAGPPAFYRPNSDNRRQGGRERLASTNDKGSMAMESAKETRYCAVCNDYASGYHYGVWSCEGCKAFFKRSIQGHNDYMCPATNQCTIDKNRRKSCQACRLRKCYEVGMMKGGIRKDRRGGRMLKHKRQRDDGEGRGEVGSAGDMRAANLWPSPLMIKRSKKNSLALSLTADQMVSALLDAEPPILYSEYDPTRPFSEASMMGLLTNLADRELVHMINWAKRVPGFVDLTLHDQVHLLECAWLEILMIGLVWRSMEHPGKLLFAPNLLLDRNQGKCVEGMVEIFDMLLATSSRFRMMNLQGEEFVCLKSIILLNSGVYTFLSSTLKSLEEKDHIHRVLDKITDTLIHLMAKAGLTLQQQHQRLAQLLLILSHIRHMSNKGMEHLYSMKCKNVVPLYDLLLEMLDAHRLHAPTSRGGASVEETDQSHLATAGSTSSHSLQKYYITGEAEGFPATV
In short: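 ER-alpha-UAS-bla GripTite HEK 293 cells in 2% charcoal/dextran-treated FBS medium; compounds titrated (1:2, duplicate), then stimulated with 0.5 nM 17-beta-estradiol for 18 h at 37C. CCF4 beta-lactamase fluorescence; Hill-fit IC50 and efficacy.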

[19] = target: Estrogen receptor (Homo sapiens) (UniProt P03372); assay: qHTS assay for small molecule agonists of estrogen receptor alpha signaling (AID 588514; calls by dose curve;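 note: 0% = vehicle only and 100% = reference agonist; nearly all actives have a fitted effect of over 70% in size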)
In short: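 Read-out: CCF4 fluorescence from a beta-lactamase reporter in ER-alpha-UAS-bla HEK 293 cells after 18 hrs of compound exposure at 37 C. Normalized to 20 nM 17-beta-estradiol (100%) and DMSO (0%).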

[20] = target: Androgen receptor (Homo sapiens) (UniProt P10275); assay: qHTS assay for small molecule agonists of androgen receptor signaling (AID 588515; active = well fitted curve in the direction sought with a large enough effect in the signal ratio, with a control signal flat; the % refers to the signal ratio; note: % is set by controls: 0 for no effect and ±100 for the full control effect); conditions: AR-UAS-bla HEK293, beta-lactamase ratio, agonist 16 h; active compounds read high
Sequence of Androgen receptor (Homo sapiens) (P10275 whole entry, looked up): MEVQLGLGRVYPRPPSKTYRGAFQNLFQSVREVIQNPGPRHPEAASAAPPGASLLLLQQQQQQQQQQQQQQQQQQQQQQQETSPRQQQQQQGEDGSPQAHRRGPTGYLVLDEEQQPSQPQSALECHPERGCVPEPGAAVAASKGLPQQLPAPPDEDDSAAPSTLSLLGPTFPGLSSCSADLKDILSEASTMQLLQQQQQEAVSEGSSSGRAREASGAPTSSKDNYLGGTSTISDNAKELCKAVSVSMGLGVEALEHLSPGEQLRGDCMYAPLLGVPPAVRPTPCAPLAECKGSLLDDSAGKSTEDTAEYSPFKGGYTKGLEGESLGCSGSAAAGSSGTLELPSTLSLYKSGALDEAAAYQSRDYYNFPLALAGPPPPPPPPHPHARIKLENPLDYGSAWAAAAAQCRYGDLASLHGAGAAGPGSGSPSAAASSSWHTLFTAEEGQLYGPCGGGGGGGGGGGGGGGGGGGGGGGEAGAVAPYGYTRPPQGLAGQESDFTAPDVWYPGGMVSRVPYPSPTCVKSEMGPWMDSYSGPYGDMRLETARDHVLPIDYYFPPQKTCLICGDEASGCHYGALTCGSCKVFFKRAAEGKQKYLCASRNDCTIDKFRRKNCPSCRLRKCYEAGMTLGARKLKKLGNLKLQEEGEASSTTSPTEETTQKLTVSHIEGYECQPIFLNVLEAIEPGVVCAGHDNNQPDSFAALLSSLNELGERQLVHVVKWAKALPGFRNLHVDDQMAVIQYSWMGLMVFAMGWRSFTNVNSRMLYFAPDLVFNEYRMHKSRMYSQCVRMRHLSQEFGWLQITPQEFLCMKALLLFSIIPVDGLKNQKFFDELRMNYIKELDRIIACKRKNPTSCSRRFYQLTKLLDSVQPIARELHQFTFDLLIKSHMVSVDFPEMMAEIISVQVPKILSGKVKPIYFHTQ
In short: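 Stimulation of an AR-responsive β-lactamase reporter in GripTite HEK293 cells was measured after 16 h compound exposure at 37 °C, via CCF4 fluorescence after 2 h RT. EC50 from Hill fits, normalized to R1881 at 30 nM.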

O=C1NC(=O)c2cc([N+](=O)[O-])ccc21
inactive: Potency [1] | Potency [2] | Potency [3] | Potency [4] | Potency [5] | Potency [6] | Potency [7] | Potency [8] | Potency [9] | Potency [10] | Potency [11] | Potency [12] | Potency [13] | outcome [14] | Potency [15] | Potency [16] | outcome [17] | outcome [18] | Potency [19] | activation [20] -13.5%

CNC(=O)c1ccccc1
inactive: Potency [1] | Potency [2] | Potency [3] | Potency [4] | Potency [5] | Potency [6] | Potency [7] | Potency [8] | Potency [9] | Potency [10] | Potency [11] | Potency [12] | Potency [13] | outcome [14] | Potency [15] | outcome [17] | outcome [18] | Potency [19]

CCCCCCO
inactive: Potency [1] | Potency [2] | Potency [3] | Potency [4] | Potency [5] | Potency [6] | Potency [7] | Potency [8] | Potency [9] | Potency [10] | Potency [11] | Potency [12] | Potency [13] | outcome [14] | outcome [17] | outcome [18] | Potency [19]

O=[N+]([O-])c1ccc2nc[nH]c2c1
inactive: Potency [1] | Potency [2] | Potency [3] | Potency [4] | Potency [5] | Potency [6] | Potency [7] | Potency [8] | Potency [9] | Potency [10] | Potency [11] | Potency [12] | Potency [13] | outcome [14] | Potency [15] | outcome [17] | outcome [18] | Potency [19]

CC(C)=CCC/C(C)=C/C=O
inactive: Potency [1] | Potency [2] | Potency [3] | Potency [4] | Potency [5] | Potency [6] | Potency [7] | Potency [8] | Potency [9] | Potency [10] | Potency [11] | Potency [12] | Potency [13] | outcome [14] | Potency [15] | outcome [17] | outcome [18] | Potency [19]

C[C@@H]1CC2(OC3C[C@@]4(C)C5=CC[C@H]6C(C)(C)C(O[C@@H]7OC[C@@H](O)[C@H](O)[C@H]7O)CC[C@@]67C[C@@]57CC[C@]4(C)C31)OC(O)C1(C)OC21 (stereo partly drawn)
inactive: Potency [1] | Potency [2] | Potency [3] | Potency [4] | Potency [5] | Potency [6] | Potency [7] | Potency [8] | Potency [9] | Potency [10] | Potency [11] | Potency [12] | Potency [13] | outcome [14] | Potency [15] | Potency [16] | outcome [17] | outcome [18] | Potency [19] | activation [20] -11%

Cc1cc([N+](=O)[O-])ccc1N
inactive: Potency [1] | Potency [2] | Potency [3] | Potency [4] | Potency [5] | Potency [6] | Potency [7] | Potency [8] | Potency [9] | Potency [10] | Potency [11] | Potency [12] | Potency [13] | outcome [14] | outcome [17] | outcome [18] | Potency [19]

C/C=C1\CC2C=CC1C2 (stereo not drawn)
inactive: Potency [1] | Potency [2] | Potency [3] | Potency [4] | Potency [5] | Potency [6] | Potency [7] | Potency [8] | Potency [9] | Potency [10] | Potency [11] | Potency [12] | Potency [13] | outcome [14] | Potency [15] | Potency [16] | outcome [17] | outcome [18] | Potency [19]

CCC(O)C(C)(C)C (stereo not drawn)
inactive: Potency [1] | Potency [2] | Potency [3] | Potency [4] | Potency [5] | Potency [6] | Potency [7] | Potency [8] | Potency [9] | Potency [10] | Potency [11] | Potency [12] | Potency [13] | outcome [14] | Potency [15] | Potency [16] | outcome [17] | outcome [18] | Potency [19]

CC(C)=CCl
inactive: Potency [1] | Potency [2] | Potency [3] | Potency [4] | Potency [5] | Potency [6] | Potency [7] | Potency [8] | Potency [9] | Potency [10] | Potency [11] | Potency [12] | Potency [13] | outcome [14] | Potency [15] | Potency [16] | outcome [17] | outcome [18] | Potency [19]

Nc1cc(Cl)c([N+](=O)[O-])cc1O
inactive: Potency [1] | Potency [2] | Potency [3] | Potency [4] | Potency [5] | Potency [6] | Potency [7] | Potency [8] | Potency [9] | Potency [10] | Potency [11] | Potency [12] | Potency [13] | outcome [14] | Potency [15] | Potency [16] | outcome [17] | outcome [18] | Potency [19]

O=C(O)CNC(=O)c1ccc(CO)o1
inactive: Potency [1] | Potency [2] | Potency [3] | Potency [4] | Potency [5] | Potency [6] | Potency [7] | Potency [8] | Potency [9] | Potency [10] | Potency [11] | Potency [12] | Potency [13] | outcome [14] | Potency [15] | Potency [16] | outcome [17] | outcome [18] | Potency [19]

Nc1cccc(O)c1
inactive: Potency [1] | Potency [2] | Potency [3] | Potency [4] | Potency [5] | Potency [6] | Potency [7] | Potency [8] | Potency [9] | Potency [10] | Potency [11] | Potency [12] | Potency [13] | outcome [14] | Potency [15] | Potency [16] | outcome [17] | outcome [18] | Potency [19]

CCc1ccccc1O
inactive: Potency [1] | Potency [2] | Potency [3] | Potency [4] | Potency [5] | Potency [6] | Potency [7] | Potency [8] | Potency [9] | Potency [10] | Potency [11] | Potency [12] | Potency [13] | outcome [14] | Potency [15] | Potency [16] | outcome [17] | outcome [18] | Potency [19]

O=Cc1ccc(C(=O)O)cc1
inactive: Potency [1] | Potency [2] | Potency [3] | Potency [4] | Potency [5] | Potency [6] | Potency [7] | Potency [8] | Potency [9] | Potency [10] | Potency [11] | Potency [12] | Potency [13] | outcome [14] | Potency [15] | Potency [16] | outcome [17] | outcome [18] | Potency [19]

NC(=O)c1ccccc1[N+](=O)[O-]
inactive: Potency [1] | Potency [2] | Potency [3] | Potency [4] | Potency [5] | Potency [6] | Potency [7] | Potency [8] | Potency [9] | Potency [10] | Potency [11] | Potency [12] | Potency [13] | outcome [14] | Potency [16] | outcome [17] | outcome [18] | Potency [19]
